# Screening data from PubChem.
# TNAP act DEA: human TNAP enzyme activators, primary screen, biochemical, luminescent, intermediate phosphate acceptor level | activation factor at 20 µM | 64,000 tested, under 10 active | Alkaline phosphatase, tissue-nonspecific isozyme (Homo sapiens), P05186 | purified TNAP, CDP-star luminescence, 100 mM DEA, 30 min; stronger effect = higher value; scale: 0 levamisole-inhibited, 1 vehicle-only enzyme;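 active = activation factor of at least 2 at 20 µM, relative to controls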
# PostGolgi yeast: phenotypic screen on post-Golgi transport, primary screen. post-Golgi transport phenotypic cell assay. hit rate 0.9% among 98,000. inhibition, % at 10 µM;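 note: yeast cells grown in 1536-well plates; yeast grown about 18 h at 30C before absorbance read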
# PostGolgi ctrl: growth inhibition of yeast control strain, primary screen, counter-screen for post-Golgi transport modulator project. efflux-deficient yeast background strain, growth absorbance A615, 16 h. inhibition, % at 10 µM. hit rate 5% among 98,000
# DAT uptake mod: changed hDAT dopamine uptake under cocaine IC80, either direction, primary screen, cocaine antagonist project, cell-based, LLC-PK1 hDAT, [14C]-dopamine uptake, MLSMR; hit rate 1.3% among 110,000; LLC-PK1 hDAT cells, [14C]-dopamine uptake with cocaine IC80; actives deviate in either direction; Sodium-dependent dopamine transporter (Homo sapiens), Q01959; B-score at 10 µM;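 active = Z score or B-score, a plate-position-corrected score, falls beyond the plate's 99.7% confidence bounds, in either direction; inactive = both scores lie inside the 99.7% bounds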;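 note: scored against the spread of the other compound wells on the same plate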
# Cav3 T inh: Cav3.2 calcium influx blockers – cell-based, Fluo-4 calcium fluorescence, FDSS, MLSMR library, primary screen; Cav3.2-expressing cells; stronger effect = lower value; B-score at 10 µM; hit rate 4% among 100,000; AID 449739, 2010;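 active = single-dose well whose peak fluorescence ratio is a statistical outlier from its plate by either plate-standardised score or position-corrected B-score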
# Target sequence (O95180 whole entry, looked up): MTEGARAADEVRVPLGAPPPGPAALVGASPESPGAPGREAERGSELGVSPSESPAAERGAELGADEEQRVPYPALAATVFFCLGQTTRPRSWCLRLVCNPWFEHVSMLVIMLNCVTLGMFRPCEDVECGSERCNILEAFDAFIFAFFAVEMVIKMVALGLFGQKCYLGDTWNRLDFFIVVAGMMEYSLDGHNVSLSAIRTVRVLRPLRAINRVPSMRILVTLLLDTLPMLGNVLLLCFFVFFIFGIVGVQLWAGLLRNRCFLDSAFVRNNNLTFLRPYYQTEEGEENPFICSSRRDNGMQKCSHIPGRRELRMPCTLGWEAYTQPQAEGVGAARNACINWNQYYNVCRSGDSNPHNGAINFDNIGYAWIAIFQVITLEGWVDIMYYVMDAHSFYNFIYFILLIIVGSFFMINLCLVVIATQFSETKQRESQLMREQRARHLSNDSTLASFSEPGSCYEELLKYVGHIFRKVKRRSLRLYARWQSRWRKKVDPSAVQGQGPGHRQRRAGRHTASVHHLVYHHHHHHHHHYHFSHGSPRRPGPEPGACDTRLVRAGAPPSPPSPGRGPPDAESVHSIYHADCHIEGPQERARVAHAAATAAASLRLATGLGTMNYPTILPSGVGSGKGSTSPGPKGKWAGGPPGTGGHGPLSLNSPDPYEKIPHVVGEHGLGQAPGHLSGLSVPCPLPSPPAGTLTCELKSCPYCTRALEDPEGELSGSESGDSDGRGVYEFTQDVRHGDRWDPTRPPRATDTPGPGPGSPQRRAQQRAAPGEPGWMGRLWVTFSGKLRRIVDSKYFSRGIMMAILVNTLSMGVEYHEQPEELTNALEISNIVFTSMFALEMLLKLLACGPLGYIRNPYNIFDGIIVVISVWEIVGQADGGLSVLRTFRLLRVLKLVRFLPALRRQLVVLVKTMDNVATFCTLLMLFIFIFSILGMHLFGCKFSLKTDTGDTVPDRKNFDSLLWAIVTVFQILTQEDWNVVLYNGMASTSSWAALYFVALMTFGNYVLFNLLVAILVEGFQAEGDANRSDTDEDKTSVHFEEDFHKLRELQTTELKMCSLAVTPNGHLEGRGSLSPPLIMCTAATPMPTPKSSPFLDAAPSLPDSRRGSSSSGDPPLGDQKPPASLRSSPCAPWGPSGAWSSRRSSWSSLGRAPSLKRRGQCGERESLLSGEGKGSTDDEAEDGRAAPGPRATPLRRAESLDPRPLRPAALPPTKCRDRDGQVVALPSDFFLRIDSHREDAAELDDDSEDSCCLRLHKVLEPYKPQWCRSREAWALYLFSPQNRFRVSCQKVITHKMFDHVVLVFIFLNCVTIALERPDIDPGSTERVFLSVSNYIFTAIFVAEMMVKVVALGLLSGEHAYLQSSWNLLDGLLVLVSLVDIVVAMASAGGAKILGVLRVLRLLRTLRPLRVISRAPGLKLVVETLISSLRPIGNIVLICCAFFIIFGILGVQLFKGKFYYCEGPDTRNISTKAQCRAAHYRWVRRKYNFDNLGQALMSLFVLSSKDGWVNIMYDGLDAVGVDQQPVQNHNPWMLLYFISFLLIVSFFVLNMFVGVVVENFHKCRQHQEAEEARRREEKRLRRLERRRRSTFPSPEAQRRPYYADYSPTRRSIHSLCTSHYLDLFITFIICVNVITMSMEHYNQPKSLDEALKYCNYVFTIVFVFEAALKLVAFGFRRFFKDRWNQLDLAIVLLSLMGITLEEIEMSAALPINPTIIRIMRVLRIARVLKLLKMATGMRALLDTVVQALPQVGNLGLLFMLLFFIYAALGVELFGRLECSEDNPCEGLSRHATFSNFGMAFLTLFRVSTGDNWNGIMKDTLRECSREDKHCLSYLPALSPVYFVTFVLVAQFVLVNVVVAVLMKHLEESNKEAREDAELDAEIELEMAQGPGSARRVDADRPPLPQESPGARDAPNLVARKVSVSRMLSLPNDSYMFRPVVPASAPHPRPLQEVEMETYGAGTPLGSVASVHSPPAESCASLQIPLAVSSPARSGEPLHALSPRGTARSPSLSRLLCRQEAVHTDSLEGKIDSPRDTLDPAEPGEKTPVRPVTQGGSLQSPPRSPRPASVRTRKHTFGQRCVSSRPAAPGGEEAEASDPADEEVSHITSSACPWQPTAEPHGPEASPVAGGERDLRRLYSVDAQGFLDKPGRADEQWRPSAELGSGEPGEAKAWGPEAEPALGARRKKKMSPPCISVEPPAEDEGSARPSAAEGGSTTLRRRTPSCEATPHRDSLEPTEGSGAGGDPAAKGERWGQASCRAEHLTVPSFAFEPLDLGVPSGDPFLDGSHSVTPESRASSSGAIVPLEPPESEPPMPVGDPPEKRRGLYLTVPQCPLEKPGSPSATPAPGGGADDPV
# Smad3 inh: Smad3/FoxH1 peptide binding inhibitors, primary screen, biochemical, TR-FRET. Mothers against decapentaplegic homolog 3 (Homo sapiens), P84022. TR-FRET Smad3/Dy647-FoxH1 peptide binding, europium anti-His. inhibition, % at 25 µM. hit rate 0.29% among 88,000;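 active = compounds that reduce the energy-transfer binding signal between the protein and its labelled peptide by more than half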;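 note: 0% = Smad3 plus labelled peptide maximal FRET and 100% = peptide-only background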
# Active calls of the source: *; . = no result shown. This is a sample that favours compounds with a hit; in the whole collection about 8.7% have one here. Cut-off read from the data, not from the text of the source, unless noted: active = inhibition above about 30%; inactive = the rest.
SMILES,TNAP act DEA,PostGolgi yeast,PostGolgi ctrl,DAT uptake mod,Cav3 T inh,Smad3 inh
Cn1nnnc1SCC(=O)Nc1nc(-c2ccccc2)c(-c2ccccc2)o1,0.9,5,25,0.27,-0.2,-3
CC(=O)Nc1ccc(Oc2cc(C#N)c(C#N)cc2N2CCCCCC2)cc1,0.9,8,17,2.1,-3.8*,0
COC(=O)[C@H]1[C@H](CCc2ccccc2)NC(=O)N(Cc2ccccc2)[C@@H]1C,.,.,.,0.41,-2.3,.
CCc1c(C#N)c(SCc2c(C)noc2C)nc2c1C(=O)CC(C)(C)C2,0.9,.,.,.,.,.
O=C(CSc1ncc(C(F)(F)F)cc1Cl)N1CCN(S(=O)(=O)c2ccccc2)CC1,1,-4,15,1.4,-4.1*,-5
Cn1c(NCc2ccco2)nc2c1c(=O)n(Cc1ccc(Br)cc1)c(=O)n2C,1,-6,32*,-0.012,-1.4,-7
CC(SCC(=O)Nc1ccc(S(=O)(=O)N2CCCCC2)cc1)C(=O)O (stereo not given),0.9,-1,-2,-0.74,0.33,9
Cc1cc(C)c(CSc2ncc(-c3ccc([N+](=O)[O-])cc3)[nH]2)c(C)c1,.,5,49*,0.99,-2,.
COc1ccc(CNc2nc3ccccc3n2Cc2ccccc2)cc1OC,.,1,7,2.1,-5.4*,.
Cc1cccnc1Nc1nc(-c2ccc(O)cc2O)cs1,1,-1,59*,5.4*,-0.49,10
CCC(C)(C)n1nnnc1C(c1cc2cc(C)cc(C)c2[nH]c1=O)N1CCCC1 (stereo not given),1,4,12,0.013,-0.11,.
Cc1ccccc1NC(=O)c1ccc(CN2CCc3ccccc3C2)cc1,.,-3,12,0.062,-6.7*,.
CCC(C)(C)n1nnnc1C(c1cc2ccc(OC)cc2[nH]c1=O)N1CCc2ccccc21 (stereo not given),0.9,-1,40*,1.1,-3.9*,-5
Cc1nn2c(-c3ccc(Cl)cc3Cl)nnc2s1,0.9,-21,34*,0.032,-0.6,6
CCOC(=O)NCc1ccc(Cl)c(Cl)c1,0.9,4,36*,0.079,-1.4,-2
CCCCNC(=O)NS(=O)(=O)c1cnccc1Sc1ccc(Cl)cc1,.,-3,0,0.019,1.1,.
COCCn1c(Cc2ccccc2)nnc1SCc1nc2ccccc2c(=O)[nH]1,.,14,4,0.0058,.,.
CCOC(=O)c1c(C)nc2sc(C(=O)Nc3ccc(C(C)=O)cc3)c(N)c2c1-c1ccc(OC)cc1,.,-7,8,3.6*,0.036,.
OC(c1cccnc1)c1cccs1 (stereo not given),0.9,-2,-2,-0.4,-0.15,2
N#Cc1c(NC(=O)COC(=O)c2ccc(F)cc2)sc2c1CCC2,.,-1,37*,-1.2,0.18,.
COc1ccc(C(=O)NCCSc2ccccn2)cc1,0.9,2,5,0.29,-0.63,0
CCN(CC)C(=O)CC(c1ccccc1)c1ccco1 (stereo not given),.,-3,3,0.00038,0.11,-14
Cc1ccc(CSCCNC(=O)c2ccc(N(C)S(=O)(=O)c3ccccc3)cc2)cc1,.,7,11,0.28,-5.6*,.
CCOC(=O)N1CCN(CC(O)COC2CC(C)CCC2C(C)C)CC1 (stereo not given),.,1,14,0.35,-1.6,7
CCOC(=O)N1CCN(C(=O)c2ccc(Cn3c(=S)[nH]c4cc5c(cc4c3=O)OCO5)cc2)CC1,0.9,7,5,-1.3,-2.3,.
SMILES,TNAP act DEA,PostGolgi yeast,PostGolgi ctrl,DAT uptake mod,Cav3 T inh,Smad3 inh
Cc1cccc(-n2ccnc2SCC(=O)Nc2ccc3c(c2)OCCO3)c1,1,1,-2,1.8*,.,5
Cc1noc(C)c1COC(=O)C1(c2cccc(F)c2)CCCC1,1,-4,12,-0.26,-5*,9
CCOc1ccc(Oc2nc(Nc3ccc(C)cc3)nc(N(C)C)n2)nn1,0.9,5,3,0.00011,0.036,8
COc1ccc(-c2cc(C(=O)Nc3c(C)nn(Cc4ccc(Cl)cc4)c3C)no2)cc1,1,-2,-2,0.017,-4.6*,-11
Cc1ccc(Cl)cc1N1CCN(S(=O)(=O)c2ccc3c(c2)OCCO3)CC1,0.9,2,19,-1,-5.2*,2
CC(C)(C)CC(C)(C)c1ccc(O)c(CN2CCN(CCC#N)CC2)c1,.,-4,17,-1.1,-0.69,9
CCCNC(=O)c1ccccc1NC(=O)c1ccccc1N(C)S(=O)(=O)c1ccc(C)cc1,.,.,.,0.62,-4.7*,.
O=[N+]([O-])c1cc(S(=O)(=O)Nc2cccc(C(F)(F)F)c2)ccc1-n1nnc2ccccc21,.,-4,11,0.54,-5.6*,.
Cc1csc(NC(=O)c2cccn2C)n1,.,-4,31*,0.37,0.21,-1
N=c1sccn1CC(=O)Nc1ccc2c(c1)CCC2,0.8,0,0,0.65,-0.19,13
Cc1ncc(CSc2nnnn2-c2ccccc2)c(N)n1,0.9,-3,32*,-0.33,1.4,1
O=C(O)c1ccn(Cn2cnc3ccccc32)n1,0.9,4,1,0.72,0.25,-4
O=C(NC1CCCCC1)C1CCC(CNS(=O)(=O)c2cccc3nsnc23)CC1 (stereo not given),.,3,-7,0.4,-0.33,-19
COC(=O)C1=C(C(=O)OC)[C@@H]2N(C)c3ccc(OC)cc3[C@@]23C[C@@H](C(=O)OC)N(C(=O)c2ccc(Br)cc2)C3=N1,.,.,.,-0.026,-0.72,.
CCCn1c(NCc2ccco2)nc2c1c(=O)n(C)c(=O)n2C,.,.,.,-0.23,-0.0039,7
c1ccc(-c2nc(NCc3ccco3)c3oc4ccccc4c3n2)cc1,.,9,34*,-0.004,-1.5,-3
O=C(Nc1cccnc1)c1ccc(COc2ccccc2Cl)o1,.,0,7,0.66,2.5,5
Cc1cc(OC(C)C(=O)N/N=C/CC(C)c2ccccc2)ccc1Cl (stereo not given),.,-7,-2,0.0035,-6.5*,.
COc1ccc(S(=O)(=O)N2CCC(O)(c3ccc(Cl)cc3)CC2)cc1,0.8,-11,9,0.54,-1.6,8
CCOc1cc(NC(=O)c2ccccn2)c(OCC)cc1NC(=O)CC(C)C,0.9,6,1,-0.45,-0.039,0
COc1cccc(NC(=O)c2ccc3c(c2)N(CC(=O)N2CCCCC2)C(=O)C(C)(C)O3)c1,1,-2,-6,3.1*,1.6,-5
Clc1ccsc1-c1csc(-c2cccnc2)n1,.,81*,85*,-0.16,0.36,9
O=C(OCn1cncn1)c1ccc(Cl)cc1Cl,0.9,3,-1,-1.2,-0.24,9
COc1ccc(NC(=O)CSc2nc3ncccc3[nH]2)cc1OC,.,2,0,0.52,-0.35,2
N/C(=N\c1nc2ccccc2o1)NC(=O)c1ccc(F)cc1,.,-8,1,0.03,0.0097,.
CN(C)S(=O)(=O)c1cccc(C(=O)N(Cc2ccc(F)cc2)Cc2ccco2)c1,0.8,-6,7,-1,-4.5*,7
O=C(CS(=O)CC(=O)N(CC(=O)NC1CCCC1)C1CCCCC1)Nc1ccc(F)cc1 (stereo not given),0.9,4,7,-0.071,-0.21,.
CCOC(=O)N1CCN(C(=O)CS(=O)(=O)Cc2nc(-c3ccccc3C)oc2C)CC1,1,2,5,1.1,0.2,.
Cc1nn(C)cc1NC(=O)CCSc1nc(-c2ccco2)cc(C(F)(F)F)n1,0.8,-2,1,0.22,0.85,9
CCCCCCn1cnc2c(c1=O)c1nc3ccccc3nc1n2Cc1cccs1,0.9,5,9,-0.17,-0.98,11
